Source: PubChem BioAssay
GLA spleen mod: qHTS Assay for Inhibitors and Activators of Human alpha-Galactosidase From Spleen Homogenate. AID 2107, 2009. Potency, µM (series often up to 80 µM), without a hit: at the highest dose activity change, negative = inhibition, hits mostly inhibitors. human spleen homogenate, 4MU-alpha-Gal fluorescence, 40 min. Alpha-galactosidase A (Homo sapiens), P06280. actives 0.008% (n = 240,000);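 note: potency is the fitted concentration of half-maximal effect; 0% = enzyme with vehicle and -100% = no enzyme basal signal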
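Fluorogenic readout (Ex 365/Em 440 nm) of 4-methylumbelliferone released from 1 mM 4-MU-alpha-galactoside by spleen homogenate, 40 min at 37C, pH 5.0. Data normalized to no-enzyme and enzyme controls; Hill-equation AC50 from compound titrations.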
PNC assembly inh: High Content Assay for Compounds that inhibit the Assembly of the Perinucleolar Compartment; PC3M PTB-GFP, PNC prevalence imaging, 16 h; hits give low values; actives 3.1% (n = 140,000); activity change (PNC), negative = inhibition, % at 10 µM;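 active = readout at or below -70, meaning at least 70% loss of cells showing the perinucleolar compartment, a nuclear body marking cancer cells; inconclusive = readout between -30 and a set limit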;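 note: plate controls were DMSO wells for no effect and camptothecin positive control wells for full effect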
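Compounds are pinned in duplicate onto adhered PC3M cells stably expressing GFP-tagged PTB and incubated 16 h at 37 C. Cells are then fixed, nuclei stained with Hoechst, and PNC-positive cells counted.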
GLA inh pH 4.5: qHTS Assay for Inhibitors of Human alpha-Galactosidase at pH 4.5 | purified enzyme, 4-MU-alpha-Gal fluorescence, pH 4.5 | activity change, negative = inhibition, % at 105 µM | 230,000 tested, under 10 active;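 note: 0% = full activity with enzyme and -100% = basal without enzyme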
ALOX12 inhib: qHTS Assay for Inhibitors of 12-hLO (12-human lipoxygenase); actives 0.12% (n = 150,000); Potency, µM (doses to about 57.1 µM), without a hit: at the highest dose activity change, negative = inhibition, most hits filed as inhibitors; purified 12-hLO, xylenol orange hydroperoxide absorbance; note: potency is the fitted concentration of half-maximal effect; nearly all actives have a fitted effect of over 55% in size
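Hydroperoxide formation by human 12-lipoxygenase from 40 uM arachidonic acid was followed colorimetrically via ferric-xylenol orange complex, using the 573/405 nm absorbance ratio. Enzyme concentration was 150 nM, with 30 min reaction at room temperature.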
HPGD block: qHTS Assay for Inhibitors of HPGD (15-Hydroxyprostaglandin Dehydrogenase) | 15-hydroxyprostaglandin dehydrogenase [NAD(+)] (Homo sapiens), P15428 | purified HPGD, NADH fluorescence kinetic, PGE2 substrate | Potency, µM, inactives show top-dose activity change, negative = inhibition, usual class: inhibitors | actives 4.3% (n = 150,000) | AID 894, 2007; active = well fitted inhibition curve with a large enough effect, not every such curve was filed as active; inconclusive = small, poorly fitted or top-dose-only effect, or another doubt; inactive = no such curve, though single readings can be large or run the other way; note: potency is the fitted concentration of half-maximal effect
Target sequence (P15428 whole entry, looked up): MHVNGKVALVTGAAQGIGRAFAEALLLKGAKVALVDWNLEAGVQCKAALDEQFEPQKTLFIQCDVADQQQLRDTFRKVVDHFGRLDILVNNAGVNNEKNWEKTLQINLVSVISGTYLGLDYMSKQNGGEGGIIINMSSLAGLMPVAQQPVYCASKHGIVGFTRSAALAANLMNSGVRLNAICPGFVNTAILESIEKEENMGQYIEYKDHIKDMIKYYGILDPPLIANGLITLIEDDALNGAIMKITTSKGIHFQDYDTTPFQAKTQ
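NADH formation kinetics: reaction with 30 uM PGE2 and 1 mM NAD+ (final), 20 nM enzyme, Tris-HCl pH 8 with Tween 20, after 15 min compound preincubation at room temperature. Fluorescence change, last versus first of five reads.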
ALDH1A1 inh: qHTS Assay for Inhibitors of Aldehyde Dehydrogenase 1 (ALDH1A1); AID 1030, 2008; Aldehyde dehydrogenase 1A1 (Homo sapiens), P00352; Potency, µM (titrated, usually from 75.3 µM), for inactives: top-dose activity, negative = inhibition, hits mostly inhibitors; actives 7.3% (n = 220,000); Purified ALDH1A1, NADH fluorescence, propionaldehyde substrate; active = well fitted inhibition curve with a large enough effect, not every such curve was filed as active; inconclusive = small, poorly fitted or top-dose-only effect, or another doubt; inactive = no such curve, though single readings can be large or run the other way;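 note: potency is the fitted concentration of half-maximal effect; plate controls were no enzyme wells and a reference inhibitor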
Target sequence (P00352 whole entry, looked up): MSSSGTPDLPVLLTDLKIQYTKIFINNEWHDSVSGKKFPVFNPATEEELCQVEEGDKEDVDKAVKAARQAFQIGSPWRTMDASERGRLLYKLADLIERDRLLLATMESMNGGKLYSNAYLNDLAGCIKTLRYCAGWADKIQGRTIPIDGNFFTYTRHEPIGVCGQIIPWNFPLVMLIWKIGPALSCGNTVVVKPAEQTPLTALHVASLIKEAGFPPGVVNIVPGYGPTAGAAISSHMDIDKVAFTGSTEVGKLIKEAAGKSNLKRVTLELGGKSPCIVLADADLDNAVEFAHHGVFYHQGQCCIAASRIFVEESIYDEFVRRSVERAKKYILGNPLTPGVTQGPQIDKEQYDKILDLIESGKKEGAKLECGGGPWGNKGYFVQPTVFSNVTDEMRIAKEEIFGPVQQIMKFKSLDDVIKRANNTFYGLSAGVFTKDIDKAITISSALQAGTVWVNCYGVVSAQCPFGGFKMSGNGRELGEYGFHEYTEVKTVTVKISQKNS
Starred values were filed as active, the others as inactive; ? = inconclusive; . = no result shown; [ ] = another dose, or the depositor's remark. Only some compounds are listed: those with a hit (about 10% of all), similar ones and a draw of the others. Unless noted, calls come from the whole dose curve; as a rule, active = well fitted curve in the direction sought with a large enough effect; inconclusive = small, poorly fitted or top-dose-only effect, or another doubt; inactive = no such curve, though single readings can be large; an effect the other way counts as inactive or inconclusive. Unless noted, % is set by controls: 0 for no effect and ±100 for the full control effect.

SMILES | GLA spleen mod | PNC assembly inh | GLA inh pH 4.5 | ALOX12 inhib | HPGD block | ALDH1A1 inh
CC1=C[C@H](C)[C@H](c2c(F)cccc2Cl)CC1=O | 8% | . | . | . | . | .
Cc1ccc2nc(-c3cccnc3)cc(C(=O)N3CCN(c4ccc([N+](=O)[O-])cc4)CC3)c2c1 | -3% | . | -8 | . | . | 8.9µM*
O=C1Oc2ccccc2C(=O)/C1=C/N1CCN(c2ccccc2F)CC1 | -11% | . | ? | . | . | 18µM*
Cn1c(=O)c2c(O)c(Cc3ccccc3)c(=O)[nH]c2n(C)c1=O | 3% | ? | -4 | 3% | -13% | 14µM*
Cc1ccc(S(=O)(=O)N2CCN(CC(=O)N(CC(C)C)c3c(N)n(CC(C)C)c(=O)[nH]c3=O)CC2)c(C)c1 | 6% | -98* | 4 | -6% | -7% | -17%
O=C(NCc1ccccc1)C1CCN(S(=O)(=O)c2cc([N+](=O)[O-])ccc2Cl)CC1 | 1% | -12 | 3 | -2% | -10% | 25µM*
CC1CCC(C(C)C)C2=C1C(C#N)(C#N)C(C#N)(C#N)C(c1ccccc1)N2 (stereo not drawn) | ? | -8 | 9 | -28% | -13% | 10µM*
CN(C)c1oc(-c2ccccc2Cl)nc1P(=O)(c1ccccc1)c1ccccc1 | 14% | 2 | 0 | -1% | -23% | ?
Cc1c(NC(=O)c2ccc3c(c2)C(=O)N(CC2CCCO2)C3=O)cccc1C(=O)O (stereo not drawn) | 3% | -81* | 2 | 3% | -5% | ?
Cc1cccc(C)c1NC(=S)NC(C)CCc1ccccc1 (stereo not drawn) | -9% | -82* | 6 | ? | -5% | 5%
O=c1onc2n1-c1cc(Br)ccc1OC2 | 19% | . | -10 | 2% | 5% | -5%
O=c1c2cc(Cl)ccc2[nH]c(=S)n1Cc1ccco1 | 2% | 13 | 8 | -9% | -20% | 11µM*
Cn1c(NCCCO)nc2c(c1=O)C1(CCCCC1)Cc1ccccc1-2 | 2% | 3 | -1 | -6% | ? | ?
COc1cc(C(C(=O)NC(C)(C)C)N(Cc2ccc3c(c2)OCO3)C(=O)c2cnccn2)cc(OC)c1OC (stereo not drawn) | 5% | -21 | -9 | 4% | -10% | -4%
CC1(c2cnc(Nc3ccccc3)s2)CCC(=O)O1 (stereo not drawn) | 2% | -29 | 9 | -8% | -15% | 18µM*
Nc1nc(Sc2ccc(C(F)(F)F)cc2[N+](=O)[O-])n[nH]1 | -1% | 12 | 11 | 4% | -8% | 11%
O=S(=O)(Nc1cccc(-c2nnco2)c1)c1ccc(Cl)cc1 | 8% | . | -2 | . | . | 13%
O=C(O)C1CSC2c3ccccc3C(=O)N12 (stereo not drawn) | 4% | ? | -3 | -1% | ? | 7.5µM*
Cc1nc(NCc2ccccc2)c2nc(-c3ccccc3)n(CCCN3CCOCC3)c2n1 | 0% | . | -1 | 2% | ? | ?
CC1(C)CC(=O)C(C=Nc2ccccc2)=C(O)C1 | 7% | -19 | 8 | -3% | . | 3%
Cc1ccc(CN2CCN(/N=C/c3ccc(C(=O)O)cc3)CC2)cc1 | 5% | 61 | 10 | 20% | -22% | -10%
CCOC(=O)N1CCC(N2Cc3cccc(C(=O)Nc4ccc(CC)cc4)c3C2=O)CC1 | -4% | -108* | -3 | 0% | -14% | 130%
O=C(C1=NN[C@@H]2C(=O)N(c3ccccc3C(F)(F)F)C(=O)[C@H]12)c1ccc2ccccc2n1 | -9% | -24 | -4 | -1% | -8% | 8%
Fc1ccc(-c2[nH]ncc2CN2CCN(c3ccc(F)cc3)CC2)cc1 | 2% | . | -7 | . | . | 1%
Cc1cc(C)c2nc(-c3ccccn3)cc(C(=O)Nc3cc(C)on3)c2c1 | 2% | -86* | -13 | 7% | ? | ?
SMILES | GLA spleen mod | PNC assembly inh | GLA inh pH 4.5 | ALOX12 inhib | HPGD block | ALDH1A1 inh
C=CCn1c(SCC(=O)c2ccccc2)nnc1-c1ccc2c(c1)OCO2 | 5% | -27 | 11 | -11% | 5.6µM* | 25µM*
Cc1ccccc1NC(=S)NCc1ccccc1 | -9% | ? | -1 | -7% | 28µM* | 2%
Cc1cc2cc(NC(=O)c3ccco3)ccc2[nH]1 | 2% | ? | -3 | -6% | ? | 22µM*
CC1(C)CCCN(C(=O)c2ccc3c(c2NCCO)C(=O)c2ccccc2C3=O)C1 | 0% | 17 | -4 | -1% | 16µM* | ?
COc1ccccc1NC(=O)CSc1c2c(nc3ccccc13)CCC2 | 1% | -16 | 2 | 1% | -26% | 3%
CC(=O)Nc1cc(Cl)ccc1OS(=O)(=O)c1ccc(C)cc1 | 2% | ? | 5 | -2% | -4% | 0%
N#C/C(=C1/CCCCCN1)c1nnc2n1CCCCC2 | -1% | 45 | -5 | 3% | -6% | -9%
C/C(=N\Nc1cccc(C(F)(F)F)c1)c1ccc(O)cc1 | -1% | . | -5 | . | . | 20µM*
Cc1[nH]c2ccccc2c1C(=O)NS(=O)(=O)Nc1ccc(F)cc1 | 0% | . | -2 | . | . | 1%
CCCC(=O)Nc1ccc(Cl)c(NC(=O)c2cccc(OC)c2)c1 | -9% | . | 4 | . | . | 2.8µM*
CC(C)C[C@@H](C(=O)N[C@@H](Cc1c[nH]c2ccccc12)C(N)=O)N1C[C@]2(CCCN2C(=O)[C@H](Cc2ccccc2)NC(=O)[C@H](Cc2ccccc2)NC(=O)[C@H](CCC(N)=O)NC(=O)[C@H](CCC(N)=O)NC(=O)[C@@H]2CCCN2C(=O)[C@H](CCCCN)NC(=O)[C@@H]2CCCN2C(=O)[C@@H](N)CCCNC(=N)N)CC1=O | -22% | . | . | . | . | .
Cc1cc2c(nc1C)CCCN2C[C@@H](O)CN1CCN(C)CC1 | 5%[17.5 µM] | . | . | . | . | -12%[13.5 µM]
CCOC(=O)CC1C(=O)NCCN1S(=O)(=O)c1ccc(Cl)cc1 (stereo not drawn) | -7% | 44 | 5 | -4% | -15% | ?
O=C(/C(=N\Nc1ccc(Br)cc1)Sc1nnnn1-c1ccccc1)c1ccccc1 | 4% | 79 | -1 | 3% | -9% | 1.6µM*
O=[N+]([O-])c1ccc2nc(/C=C/c3ccc(Cl)cc3)[nH]c2c1 | 0% | ? | 3 | -13% | -14% | -11%
CCOC(=O)c1c(NC(=S)Nc2cccc(C)c2)sc2c1CC(C)(C)SC2 | -2% | ? | 8 | -15% | ? | 4µM*
Cc1sc(-n2c(C)cc(/C=N/n3cnnc3)c2C)c(C#N)c1C | 4% | 8 | 3 | -3% | . | 4µM*
Nc1nc(SCC(=O)Nc2cc(-c3ccccc3)nn2-c2ccccc2)n[nH]1 | 9% | ? | 1 | 5% | -5% | 10µM*
